This note sets out measurements from PubChem BioAssay AID1347043 (National Center for Advancing Translational Sciences (NCATS), 2019).

The whole screen tested about 76,000 compounds, of which about 1,900 (2.5%) were called active. Entries that show only a call come without a potency. Roughly 5% stayed inconclusive and do not appear here. The call rests on the fitted dose curve; in most records, active means well fitted inhibition curve with a large enough effect; inconclusive means small, poorly fitted or top-dose-only effect; inactive means flat fitted curve, though single readings scatter. The sample as a whole holds a higher share of actives than the screen did.
Potency means the concentration at half of the fitted maximal effect.

Sequence of Luciferin 4-monooxygenase (Photinus pyralis) (P08659 whole entry, looked up): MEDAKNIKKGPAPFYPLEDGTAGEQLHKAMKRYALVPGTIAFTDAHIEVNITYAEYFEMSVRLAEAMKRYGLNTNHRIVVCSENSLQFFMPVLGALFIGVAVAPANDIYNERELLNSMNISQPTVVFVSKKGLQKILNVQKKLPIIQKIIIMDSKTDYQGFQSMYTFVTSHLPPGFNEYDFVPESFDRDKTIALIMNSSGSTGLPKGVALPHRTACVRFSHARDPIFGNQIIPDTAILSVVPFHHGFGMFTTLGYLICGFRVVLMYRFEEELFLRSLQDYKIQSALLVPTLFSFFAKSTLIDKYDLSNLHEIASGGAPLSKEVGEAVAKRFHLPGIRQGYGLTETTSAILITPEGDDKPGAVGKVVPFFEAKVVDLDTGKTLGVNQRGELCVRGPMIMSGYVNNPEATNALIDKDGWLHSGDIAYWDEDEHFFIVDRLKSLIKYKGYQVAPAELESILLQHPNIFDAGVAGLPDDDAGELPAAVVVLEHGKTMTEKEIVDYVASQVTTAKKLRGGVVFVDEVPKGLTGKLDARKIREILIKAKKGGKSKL

The assay addresses Luciferin 4-monooxygenase (Photinus pyralis) (UniProt P08659). Kind of assay: Firefly luciferase inhibition profiling of diverse chemical library using quantitative high-throughput screening. Further: nearly all actives have a fitted effect of over 65% in size. The conditions noted are these: purified P. pyralis luciferase, luminescence, biochemical; series mostly up to 115 µM. The method in brief: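 FLuc 10nM, D-luciferin 10uM, ATP 10uM, Mg acetate 10mM, Tris acetate pH 7.5, Tween/BSA; cpd qHTS; enzyme added last; CCD luminescence.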
`CCCc1noc(-c2cn(C3CCN(C(=O)c4ccc(C)s4)CC3)nn2)n1`: the Potency result is “inactive”.

Take `O=C(NCc1ccccc1)NC1CCc2nn(CC3CC3)c(=O)n2CC1` (stereo not given): the Potency entry is “inactive”.

On to `COc1ccc(C(=O)NCCC2CCN(C(=O)Nc3cc(F)ccc3F)CC2)cc1`, for which the Potency is 25.1 µM (active).

Consider `CN(c1ccccc1)c1cc(=O)c2ccnc(Nc3cccc([S+](C)(=O)[O-])c3)c2o1`, for which the Potency entry is “inactive”.

Consider `CN1c2cc(C(=O)Nc3ccc(F)cc3)ccc2C(=O)N2CCCCC21` (stereo not given), for which the Potency is 25.1 µM (active).

Consider `Cc1ccccc1CNC(=O)c1ccc2c(c1)N(C)C1CCCCN1C2=O` (stereo not given), for which the Potency result is “inactive”.

As for `Fc1ccc(CNC[C@H]2Cn3c(-c4ccc5c(c4)OCCO5)cnc3CO2)cc1`, the Potency result is “inactive”.

As for `Cc1noc(-c2cccc(OC3CN(C(=O)c4ccco4)C3)c2)n1`, the Potency result is “inactive”.

Regarding `CN1CCN(C2CCOC3(CCN(C(=O)c4cccc5[nH]ccc45)CC3)C2)CC1` (stereo not given), the Potency result is “inactive”.

With `Cc1c(Cl)cccc1NC(=O)N1C[C@@H](F)C[C@H]1C(=O)N1CCc2ccccc2C1`, the Potency result is “inactive”.

Regarding `Cc1nc(-c2ccc(F)cc2)n(Cc2cccc(Cl)c2)c(=O)c1CCO`, the Potency entry was “inactive”.

Regarding `CC(C)NC(=O)N1CCC[C@@H](O)[C@H](NC(=O)c2ccc(OCC(N)=O)cc2)C1`, the Potency entry was “inactive”.

With `Cc1noc(-c2cccn3c(CNC(=O)c4ccco4)nnc23)n1`, the Potency entry is “inactive”.

Regarding `CNc1nc(C(=O)NCc2ccc3[nH]c(-c4ccc(F)cc4)c(C)c3c2)cs1`, the Potency is 12.6 µM (active).

With `O=C(NC1CC1)c1ccc2c(c1)C1(CCN(CC3CC3)C1)CN2Cc1ccccc1` (stereo not given), the Potency result was “inactive”.

With `O=C(c1cc(-c2ccccc2)n[nH]1)N1CC2CC(C1)[C@H]1CCCC(=O)N1C2` (stereo not given in full), the Potency result is “inactive”.

With `COc1cccc(-c2nc3ccc(-c4ccc5c(c4)OCO5)cc3o2)c1OC`, the Potency was 1.12 µM (active).

As for `C[C@H]1CN(C(=O)Nc2ccc(F)cc2)C[C@@H]1c1nc(-c2ccccc2)no1`, the Potency entry is “inactive”.

Consider `CCc1noc(-c2ccn3c(CNC(=O)c4ccc(OC)c(F)c4)nnc3c2)n1`, for which the Potency result was “inactive”.

`Cc1nccn1CC1(CNc2ccncn2)CC1`: the Potency result was “inactive”.

On to `O=C(CCC1CCCC1)N1CCC2(CC1)CC(O)CCO2` (stereo not given), for which the Potency entry was “inactive”.

`O=C(NCc1ccccc1)C1CCN(C(=O)c2ncn3c2COC(c2ccccc2)C3)CC1` (stereo not given): the Potency was 3.16 µM (active).

Turning to `CCN1c2cc(C(=O)Nc3ccc(F)c(Cl)c3)ccc2C(=O)N2CCCCC21` (stereo not given), the Potency result was “inactive”.

On to `CC(C)NC(=O)N1CCN2C(=O)N(Cc3ccc(F)cc3)C[C@H]2C1`, for which the Potency result was “inactive”.

With `COc1ccc(-c2cn3c(n2)CO[C@@H](CNCc2ccc(F)c(F)c2)C3)cc1`, the Potency is 35.5 µM (active).

On to `CC(c1cccc(-c2cnc(C(=O)O)cn2)c1)N1CCCC1` (stereo not given), for which the Potency result is “inactive”.

With `Cc1nc(-c2ccccc2)n(CC(=O)NCc2ccc(F)cc2)c(=O)c1CCO`, the Potency result is “inactive”.

Take `CN1c2cc(C(=O)Nc3ccc(F)c(F)c3)ccc2C(=O)N2CCCCCC21` (stereo not given): the Potency was 5.62 µM (active).

Consider `CC(C)CC(=O)N1CCC(c2noc(-c3cnccn3)n2)C1` (stereo not given), for which the Potency entry is “inactive”.

As for `COc1ccc(-c2cc(N3CCC(NC(=O)c4ccc(N(C)C)cc4)C3)n[nH]2)cc1` (stereo not given), the Potency entry was “inactive”.

As for `O=C(NC1CCCN(c2cc(-c3ccccc3)[nH]n2)C1)c1cccc(Cl)c1` (stereo not given), the Potency entry is “inactive”.

Turning to `Cc1ccc(C(=O)N[C@H]2CO[C@H]3[C@@H]2OC[C@@H]3n2nnnc2Oc2ccc(-n3ccnc3)cc2)cc1`, the Potency result is “inactive”.

For the molecule `CC(C)CNc1ccc2nnc(-c3ccccn3)n2n1`, the Potency entry was “inactive”.

With `COCCOCC(=O)N1CCCC(c2nc(-c3ccccc3)no2)CCNC(=O)CC1` (stereo not given), the Potency result is “inactive”.

For `Cc1cccc(-c2noc([C@@H]3Cc4nc[nH]c4CN3C(=O)Nc3ccccc3)n2)c1`, the Potency was 50.1 µM (active).

Consider `O=C(c1ccccc1)N1CCCC(c2noc(COc3ccccc3)n2)C1` (stereo not given), for which the Potency result is “inactive”.

Consider `COc1ccc(NC(=O)Cn2c(C)ccc(NS(=O)(=O)c3ccccc3)c2=O)cc1`, for which the Potency entry is “inactive”.

On to `O=C(NCc1cccs1)c1ccc2c(c1)OCCN(c1ccccc1)C2`, for which the Potency entry was “inactive”.

`O=C(CCCc1ccccc1)N1CCC2(CC1)CC(O)CCO2` (stereo not given): the Potency is 5.62 µM (active).

For `COc1cccc(-c2ncc3c(n2)OCCN(Cc2ccc(F)cc2F)C3=O)c1OC`, the Potency entry is “inactive”.

On to `COc1cccc(CC(=O)NCCc2noc(-c3cccnc3)n2)c1`, for which the Potency result is “inactive”.

Turning to `c1cc(N2CCOCC2)ccc1-c1cc(-c2cn[nH]c2)c2cncn2c1`, the Potency is 22.4 µM (active).

For the molecule `O=C(NC1CCN(c2cc(-c3ccc(Cl)cc3)[nH]n2)C1)c1c[nH]c2ccccc12` (stereo not given), the Potency entry is “inactive”.

With `CCN1c2cc(C(=O)Nc3ccc(F)c(C)c3)ccc2C(=O)N2CCCCC21` (stereo not given), the Potency result is “inactive”.

In the case of `CCCn1c(C)cnc1CC1CCN(C(=O)CCOC)CC1`, the Potency entry was “inactive”.

As to `C[S+](=O)([O-])c1cccc(-c2ncc3c(n2)OCCN(Cc2ccc(F)cc2F)C3=O)c1`, the Potency entry is “inactive”.

As for `CCCS(=O)(=O)N1CCCC(Cn2c(C)nc3cccnc32)C1` (stereo not given), the Potency result is “inactive”.

On to `COc1ccc(CN2C[C@H]3CN(Cc4ccc(NC(C)=O)cc4)CCN3C2=O)cc1`, for which the Potency entry was “inactive”.

As to `CN(C)Cc1nnc(C2CCCN(C(=O)C3(N)CCNCC3)C2)n1C` (stereo not given), the Potency entry is “inactive”.

With `NC(=O)c1cccc(-c2ncc3c(n2)OCCN(Cc2ccccc2)C3=O)c1`, the Potency entry was “inactive”.

Take `O=C(NCCc1ccccc1)c1ccc2c(c1)OCCN(CCC(F)(F)F)C2`: the Potency was 39.8 µM (active).

As for `COc1cc(F)ccc1-c1ccnc2nc(C(C)C)nn12`, the Potency entry is “inactive”.

Regarding `COCCCN(CCC(=O)N1CCC(C)CC1)C(=O)c1cc(C)oc1C`, the Potency entry was “inactive”.

For `O=C(NCC1CC1)C1CCN(C(=O)c2ncn3c2COC(c2ccccc2)C3)CC1` (stereo not given), the Potency is 10 µM (active).

`O=C(c1ccc2c(c1)OCO2)N1CCCC2(CN[S+](=O)([O-])c3ccccc3N2)C1` (stereo not given): the Potency result is “inactive”.

Take `Cc1nn(-c2ccc(C(C)C)cc2)c(C)c1[C@@H]1C=C[C@@H](NC(=O)CC2(CC(=O)O)CCCC2)C1`: the Potency is 35.5 µM (active).

On to `COCCNC(=O)[C@H]1C[C@H](Oc2cccnc2)CN1S(=O)(=O)c1cn(C)cn1`, for which the Potency entry is “inactive”.

Consider `COc1ccc(CN2C(=O)CO[C@H](c3ccc(NC(=O)c4ccccc4OC)cc3)[C@H]2CO)cc1`, for which the Potency result was “inactive”.

`COc1ccc(C2Cn3cnc(C(=O)N4CCC(C(=O)Nc5cc(C)cc(C)c5)CC4)c3CO2)cc1` (stereo not given): the Potency result was “inactive”.

For `O=C(Nc1ccccc1)N1CCN2C(=O)N(Cc3ccc(F)cc3)C[C@H]2C1`, the Potency is 50.1 µM (active).

For `CCN1c2cc(C(=O)Nc3ccc(SC)cc3)ccc2C(=O)N2CCCCCC21` (stereo not given), the Potency result was “inactive”.

With `c1ccc(CNC[C@H]2Cn3cc(-c4ccccc4)nc3CO2)cc1`, the Potency is 63.1 µM (active).

In the case of `COc1ccc(-c2noc(-c3cccn3CC(=O)Nc3ccccc3)n2)cc1F`, the Potency entry was “inactive”.

`CCCNC(=O)C(NC(=O)c1cccc(OC)c1)C1CCN(C(=O)c2ccccc2F)CC1` (stereo not given): the Potency entry is “inactive”.

For `CC(C)NC(=O)C1COC2(CCN(C(=O)c3ccccc3Cl)CC2)N1C(=O)c1ccccc1` (stereo not given), the Potency entry is “inactive”.
